Compounds without any hit were thinned out: in the full panel of roughly 79,000, 15% have a hit. The source made the active and inactive calls. No stated cut-off is given here; in the data, active means growth inhibition above about 70%; inactive means the rest.
What was measured:
[1] = NCI Yeast Anticancer Drug Screen. Data for the rad50 strain (AID 155);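 further: 0% = growth of vehicle-only cultures of the same strain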; conditions: S. cerevisiae rad50 strain growth inhibition, active compounds read high
Method in brief: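 DNA repair mutant yeast, compound exposure, growth read-out; inhibition is taken relative to vehicle.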

[2] = NCI Yeast Anticancer Drug Screen. Data for the mec2-1 strain (AID 157); conditions: S. cerevisiae mec2-1 strain, active compounds read high
Method in brief: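 Yeast mec2-1 mutant treated with compound. Readout: growth inhibition vs vehicle controls.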

[3] = NCI Yeast Anticancer Drug Screen. Data for the sgs1 mgt1 strain (AID 161);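 further: 0% = growth of cultures given vehicle only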; conditions: S. cerevisiae sgs1 mgt1 strain, active compounds read high
Method in brief: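 Test agents were incubated with a DNA-repair-mutant yeast strain. Growth was then read and compared against vehicle-treated controls.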

[4] = NCI Yeast Anticancer Drug Screen. Data for the cln2 rad14 strain (AID 165);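 further: 0% = growth equal to vehicle treated cultures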; conditions: S. cerevisiae cln2 rad14 strain, active compounds read high
Method in brief: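 cln2 rad14 yeast strain; compound exposure; growth inhibition read vs vehicle controls.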

[5] = NCI Yeast Anticancer Drug Screen. Data for the bub3 strain (AID 167); conditions: S. cerevisiae bub3 mutant strain, active compounds read high
Method in brief: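 In this screen, a yeast mutant lacking normal mitotic checkpoint function is challenged with compound. Relative growth versus vehicle gives the inhibition value.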

[6] = NCI Yeast Anticancer Drug Screen. Data for the mlh1 rad18 strain (AID 175); conditions: S. cerevisiae mlh1 rad18 strain growth inhibition, active compounds read high
Method in brief: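 Yeast w/ defined DNA-repair lesions; compound exposure; growth vs vehicle controls → % inhibition.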

[7] = at 5.0 µM (retest, dose inferred, filed as 0.5)
[8] = at 50.0 µM (retest, dose inferred, filed as 5.0)

Measured: growth inhibition

O=C(Nc1ccc([N+](=O)[O-])cc1[N+](=O)[O-])C(=O)C(C(=O)c1ccc(Cl)c(Cl)c1)C1OC(=O)c2ccccc21 (configuration not stated)
inactive: [1]; [7] 27% | [1]; [8] 27% | [1]; at 50.0 µM 67% | [2]; [7] 25% | [2]; [8] 25% | [2]; at 50.0 µM 40.9% | [3]; [7] 22% | [3]; [8] 22% | [3]; at 50.0 µM 61.8% | [4]; [7] 30% | [4]; [8] 30% | [5]; [7] 31% | [5]; [8] 31% | [5]; at 50.0 µM 53.5% | [6]; [7] 16% | [6]; [8] 16% | [6]; at 50.0 µM 39.6%
active: [4]; at 50.0 µM 72.3%

O=[N+]([O-])c1cccc(S(=O)(=O)Cl)c1
inactive: [1]; [7] -1% | [1]; [8] 10% | [1]; at 50.0 µM -15.3% | [2]; [7] 2% | [2]; [8] 3% | [2]; at 50.0 µM 14.9% | [3]; [7] 1% | [3]; [8] 6% | [3]; at 50.0 µM 14.2% | [4]; [7] -3% | [4]; [8] 0% | [4]; at 50.0 µM 43.9% | [5]; [7] -2% | [5]; [8] 4% | [5]; at 50.0 µM 59.5% | [6]; [7] -1% | [6]; [8] 2% | [6]; at 50.0 µM 33.5%

Cn1nc2c(c(Cl)c1=O)Nc1ccccc1O2
inactive: [1]; [7] -32% | [1]; [8] -16% | [1]; at 50.0 µM 0.85% | [2]; [7] -9% | [2]; [8] -34% | [2]; at 50.0 µM -30.4% | [3]; [7] -20% | [3]; [8] -19% | [3]; at 50.0 µM -24.8% | [4]; [7] -8% | [4]; [8] -9% | [4]; at 50.0 µM 23.1% | [5]; [7] -45% | [5]; [8] -18% | [5]; at 50.0 µM 1.35% | [6]; [7] -25% | [6]; [8] -14% | [6]; at 50.0 µM -6.7%

CCCCNC(=O)OCc1c(COC(=O)NCCCC)c(-c2ccc(Cl)c(Cl)c2)n2c1CCC2
active: [1]; [8] 98% | [2]; [8] 99% | [3]; [8] 99% | [4]; [8] 98% | [5]; [8] 98% | [6]; [8] 98%
inactive: [1]; [7] 33% | [1]; at 50.0 µM 26.6% | [2]; [7] 27% | [2]; at 50.0 µM 7.3% | [3]; [7] 48% | [3]; at 50.0 µM 31.2% | [4]; [7] 53% | [4]; at 50.0 µM 70% | [5]; [7] 56% | [5]; at 50.0 µM 4.4% | [6]; [7] 25% | [6]; at 50.0 µM 31.8%

CN(C)c1nc(Cl)nc2c1ncn2C1OCC(O)C(O)C1O (configuration not stated)
inactive: [1]; [7] -4% | [1]; [8] 3% | [1]; at 50.0 µM 10.7% | [2]; [7] -8% | [2]; [8] 4% | [2]; at 50.0 µM 22% | [3]; [7] 9% | [3]; [8] 7% | [3]; at 50.0 µM 5.05% | [4]; [7] 1% | [4]; [8] -6% | [4]; at 50.0 µM 1.25% | [5]; [7] -1% | [5]; [8] -7% | [5]; at 50.0 µM -5.1% | [6]; [7] 11% | [6]; [8] 11% | [6]; at 50.0 µM 42.5%

C[Si](C)c1cccc(Cl)c1
inactive: [1]; [7] 2% | [1]; [8] 5% | [1]; at 50.0 µM 0.25% | [2]; [7] 0% | [2]; [8] 4% | [2]; at 50.0 µM 0.45% | [3]; [7] -1% | [3]; [8] -3% | [3]; at 50.0 µM 6.9% | [4]; [7] 8% | [4]; [8] 6% | [4]; at 50.0 µM 13.8% | [5]; [7] 1% | [5]; [8] 0% | [5]; at 50.0 µM 7.55% | [6]; [7] -29% | [6]; [8] 1% | [6]; at 50.0 µM -0.75%

Cc1ccc(C)c(C2CCCCC2O)c1 (configuration not stated)
active: [4]; at 50.0 µM 71.5%
inactive: [1]; [7] -1% | [1]; [8] -80% | [1]; at 50.0 µM 4.5% | [2]; [7] -8% | [2]; [8] -25% | [2]; at 50.0 µM -11.7% | [3]; [7] -1% | [3]; [8] -23% | [3]; at 50.0 µM -9.1% | [4]; [7] 9% | [4]; [8] -5% | [5]; [7] -13% | [5]; [8] -87% | [5]; at 50.0 µM 51.1% | [6]; [7] 0% | [6]; [8] -40% | [6]; at 50.0 µM -16.1%

Nc1ccc(O)c2c1C(=O)c1ccccc1C2O (configuration not stated)
inactive: [1]; [7] -9% | [2]; [7] 4% | [3]; [7] 32% | [4]; [7] -10% | [4]; at 50.0 µM 54.8% | [5]; [7] 19% | [6]; [7] 28%
active: [1]; [8] 96% | [1]; at 50.0 µM 94.8% | [2]; [8] 95% | [2]; at 50.0 µM 78.9% | [3]; [8] 97% | [3]; at 50.0 µM 83.8% | [4]; [8] 78% | [5]; [8] 96% | [5]; at 50.0 µM 81.5% | [6]; [8] 98% | [6]; at 50.0 µM 94.5%

CC(Br)C(=O)c1ccc2cc(Cl)c3ccccc3c2c1 (configuration not stated)
inactive: [1]; [7] -2% | [1]; at 50.0 µM -10.3% | [2]; [7] 5% | [2]; at 50.0 µM 31.4% | [3]; [7] 7% | [3]; at 50.0 µM 46.3% | [4]; [7] -4% | [4]; at 50.0 µM -16.8% | [5]; [7] 0% | [5]; at 50.0 µM 67.8% | [6]; [7] 7% | [6]; at 50.0 µM 39.1%
active: [1]; [8] 99% | [2]; [8] 99% | [3]; [8] 99% | [4]; [8] 99% | [5]; [8] 99% | [6]; [8] 99%

Reference: PubChem BioAssay (NCI)
